Outcome and AC50 data for 9 compounds are collected here from PubChem BioAssay (EPA / NIEHS).

Assay [1] can be described thus: ATG_Sox_CIS: Attagene CIS-FACTORIAL HepG2 Assay for human SRY-box transcription factor (SOX) (AID 2282960). To be noted: HepG2 Attagene cis-factorial SOX reporter, mRNA; actives raise or lower the signal. In outline:
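Fluorescence-labelled cDNA fragments from reporter transcripts, sized by CE, give the signal. Cells: HepG2, transiently transfected with cis-regulated reporter units. Exposure 24 h; DMSO negative control; bidirectional curve fitting.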

Assay [2] deals with Transcription factor Sp1 (Homo sapiens) (UniProt P08047). Put plainly: ATG_Sp1_CIS: Attagene CIS-FACTORIAL HepG2 Assay for human Specificity Protein 1 (Sp1) (AID 2282961). As to conditions: HepG2 Sp1 cis-reporter transcription, actives raise or lower the signal. In outline:
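Chemicals are dosed onto HepG2 cells transfected with multiple cis-promoter reporter constructs, and after 24 h reporter RNA is reverse-transcribed, PCR-amplified and resolved by capillary electrophoresis for fluorescence quantitation; activity is scored up or down against DMSO.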

Assay [3] in a line: ATG_SREBP_CIS: Attagene CIS-FACTORIAL HepG2 Assay for human Sterol Regulatory Element Binding (SREBP) (AID 2282962). As to conditions: HepG2 Attagene cis-factorial SREBP reporter, mRNA; actives raise or lower the signal. In outline:
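HepG2 cells transiently transfected with multiplexed cis-element reporter units report endogenous transcription factor activity. After 24 h of chemical exposure, reporter mRNA was quantified by RT-PCR, 6-FAM labelling, HpaI digestion and capillary electrophoresis; bidirectional fits used DMSO as baseline.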

Assay [4] is described as follows: ATG_TA_CIS: Attagene CIS-FACTORIAL HepG2 Assay for human TA Basal Promoter (AID 2282964). To be noted: HepG2 Attagene CIS-factorial TA basal promoter reporter; actives raise or lower the signal. The essentials:
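Transfected HepG2, 24 h compound exposure; RNA → RT-PCR → FAM primer extension → HpaI cut → CE fluorescence. Gain/loss-of-signal fitted against DMSO negative control. Background-control readout.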

A short description of assay [5]: ATG_TCF_b_cat_CIS: Attagene CIS-FACTORIAL HepG2 Assay for human T-Cell-Factor with beta-catenin (TCF/b-cat) (AID 2282965). As to conditions: HepG2 TCF/beta-catenin cis-reporter transcription, actives raise or lower the signal. The essentials:
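Cells of the HepG2 line carry transiently transfected reporter units whose promoters respond to endogenous factors. Twenty-four hours post-dosing, reporter mRNA induction is measured by fluorescent RT-PCR and capillary electrophoresis, with DMSO as baseline.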

The nature of assay [6]: ATG_TAL_CIS: Attagene CIS-FACTORIAL HepG2 Assay for human TAL Basal Promoter (AID 2282966).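 Note: background control endpoint measuring basal TAL promoter reporter mRNA not a specific factor.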 To be noted: HepG2 Attagene cis-factorial TAL promoter reporter; actives raise or lower the signal. In outline:
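In this cell-based multiplex, HepG2 liver cells bearing cis-promoter reporter constructs are dosed for 24 hours. Total RNA is reverse-transcribed and amplified, labelled fragments are sized by capillary electrophoresis, and signal changes are fitted bidirectionally versus DMSO.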

The nature of assay [7]: ATG_TGFb_CIS: Attagene CIS-FACTORIAL HepG2 Assay for human Transforming Growth Factor (TGF) (AID 2282967). As to conditions: HepG2 Attagene CIS TGFb reporter, mRNA transcription; actives raise or lower the signal. In outline: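 Readout: fluorescently labeled reporter cDNA fragments resolved by capillary electrophoresis after RT-PCR. Transfected HepG2 cells dosed for 24 h; endogenous TF activity at TGFB1-linked cis element; gain or loss fitted relative to DMSO.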

Assay [8] is described as follows: ATG_VDRE_CIS: Attagene CIS-FACTORIAL HepG2 Assay for human Vitamin D Receptor Element (VDRE) (AID 2282968). To be noted: HepG2 VDRE cis-reporter transcription, actives raise or lower the signal. The essentials:
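Cell-based multiplexed reporter format in human liver HepG2 cells, 24 h post-dose. Fluorescence from capillary electrophoresis of reporter cDNA gives the signal, with DMSO as negative control and baseline.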

Assay [9] has as its target Estrogen receptor (Homo sapiens) (UniProt P03372). The experiment in a line: ATG_ERa_TRANS: Attagene TRANS-FACTORIAL HepG2 Assay for human Estrogen Receptor alpha (ERa) (AID 2282970; active = hit-call score of the fitted dose curve at least 0.9, where 1 is the maximum). To be noted: HepG2 Attagene TRANS ERa GAL4 reporter, mRNA. In outline:
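After 24 h of compound treatment, RNA from HepG2 cells bearing transfected GAL4-UAS reporter constructs is converted to cDNA, amplified and fluorescently labelled. Capillary electrophoresis resolves the ERa-linked reporter; DMSO serves as negative control.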

Assay [10] addresses Steroid hormone receptor ERR1 (Homo sapiens) (UniProt P11474). The experiment in a line: ATG_ERRa_TRANS: Attagene TRANS-FACTORIAL HepG2 Assay for human Estrogen-Related Receptor alpha (ERRa) (AID 2282971; active = hit-call score of the fitted dose curve at least 0.9, where 1 is the maximum). As to conditions: HepG2 Attagene TRANS reporter, ERRa transactivation. The essentials:
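Transfected HepG2, 24 h dosing, ERRa-Gal4 chimera driving GAL4-UAS reporter. Readout: reporter mRNA via RT-PCR plus capillary electrophoresis (fluorescence). Positive direction vs DMSO control.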

For assay [11], the target named is X-box-binding protein 1 (Homo sapiens) (UniProt P17861). Put plainly: ATG_Xbp1_CIS: Attagene CIS-FACTORIAL HepG2 Assay for human X-box Binding Protein 1 (XBP1) (AID 2282972). To be noted: HepG2 XBP1 cis-element reporter, Attagene multiplex; actives raise or lower the signal. The essentials:
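HepG2 cells transiently transfected with cis-regulated multiple reporter transcription units; endogenous transcription factor activity measured 24 hours after chemical dosing. Reporter mRNA quantified by RT-PCR, 6-FAM primer extension, HpaI digestion and capillary electrophoresis; bidirectional fitting versus DMSO.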

Assay [12] in a line: ATG_GAL4_TRANS: Attagene TRANS-FACTORIAL HepG2 Assay for GAL4 (Internal Marker) (AID 2282976; active = hit-call score of the fitted dose curve at least 0.9, where 1 is the maximum). To be noted: HepG2 Attagene TRANS GAL4 internal marker reporter. The essentials: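 RT-PCR/capillary electrophoresis readout of reporter mRNA. HepG2, transient MRTU transfection (GAL4-UAS reporters), 24 h compound exposure. Background-control endpoint, positive direction vs DMSO baseline.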

Assay [13] deals with Glucocorticoid receptor (Homo sapiens) (UniProt P04150). The experiment in a line: ATG_GR_TRANS: Attagene TRANS-FACTORIAL HepG2 Assay for human Glucocorticoid Receptor (GR) (AID 2282978; active = hit-call score of the fitted dose curve at least 0.9, where 1 is the maximum;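 note: activators score as hits since higher reporter transcript over DMSO is fitted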). To be noted: HepG2 Attagene TRANS GR reporter, mRNA transcription. In outline: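 Transiently transfected HepG2 cells express chimeric NR-GAL4 proteins acting on GAL4-UAS reporter units. Compounds are applied for 24 h. mRNA induction over DMSO is measured by capillary electrophoresis.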

Assay [14] deals with Oxysterols receptor LXR-beta (Homo sapiens) (UniProt P55055). Put plainly: ATG_LXRb_TRANS: Attagene TRANS-FACTORIAL HepG2 Assay for human Liver X Receptor beta (LXRb) (AID 2282981; active = hit-call score of the fitted dose curve at least 0.9, where 1 is the maximum). To be noted: HepG2 Attagene TRANS GAL4-LXRb reporter, mRNA. The essentials:
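Gain-of-signal mRNA reporter endpoint, DMSO as negative control. Transiently transfected HepG2 cells carrying the NR-Gal4 chimera and GAL4-UAS reporter units were treated 24 h; transcripts quantified by RT-PCR and capillary electrophoresis fluorescence.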

A short description of assay [15]: ATG_M_19_TRANS: Attagene TRANS-FACTORIAL HepG2 Assay for M19 Transcription Factor (Internal Marker) (AID 2282974; active = hit-call score of the fitted dose curve at least 0.9, where 1 is the maximum). As to conditions: HepG2 Attagene TRANS-FACTORIAL M19 internal marker reporter. In outline: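 Multiplexed TRANS format: HepG2 liver cells bearing transient GAL4-UAS reporter units, chemical treatment 24 h, reporter transcripts quantified by RT-PCR plus capillary electrophoresis. DMSO defines baseline.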

Assay [16] concerns the target Nuclear receptor subfamily 1 group I member 3 (Homo sapiens) (UniProt Q14994). The experiment in a line: ATG_CAR_TRANS: Attagene TRANS-FACTORIAL HepG2 Assay for human Constitutive Androstane Receptor (CAR) (AID 2282969; active = hit-call score of the fitted dose curve at least 0.9, where 1 is the maximum;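 note: activators raise reporter mRNA above DMSO so AC50 marks induction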). As to conditions: HepG2 Attagene TRANS-FACTORIAL CAR reporter. The essentials:
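HepG2 cells transiently transfected with GAL4-UAS reporter units; TRANS format reads activity of exogenous chimeric NR-Gal4 protein. After 24 h dosing, reporter mRNA quantified by RT-PCR, 6-FAM labelling and capillary electrophoresis; gain of signal fitted against DMSO.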

Assay [17] deals with Oxysterols receptor LXR-alpha (Homo sapiens) (UniProt Q13133). The experiment in a line: ATG_LXRa_TRANS: Attagene TRANS-FACTORIAL HepG2 Assay for human Liver X Receptor alpha (LXRa) (AID 2282980; active = hit-call score of the fitted dose curve at least 0.9, where 1 is the maximum). To be noted: HepG2 Attagene TRANS reporter, LXRa transactivation. In outline: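 Read-out: reporter transcript levels by RT-PCR plus capillary electrophoresis, fluorescence intensity. Transiently transfected HepG2, exogenous NR-GAL4 chimera, GAL4-UAS reporters; 24 h compound exposure. Activity = increase over DMSO negative control.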

Inconclusive results are not listed. Activity calls are given as the source filed them. Rule for the calls, unless noted: active = hit-call score of the fitted dose curve at least 0.9, where 1 is the maximum; inactive = score below 0.9.

Transcription factor Sp1 (Homo sapiens), sequence (P08047 whole entry, looked up): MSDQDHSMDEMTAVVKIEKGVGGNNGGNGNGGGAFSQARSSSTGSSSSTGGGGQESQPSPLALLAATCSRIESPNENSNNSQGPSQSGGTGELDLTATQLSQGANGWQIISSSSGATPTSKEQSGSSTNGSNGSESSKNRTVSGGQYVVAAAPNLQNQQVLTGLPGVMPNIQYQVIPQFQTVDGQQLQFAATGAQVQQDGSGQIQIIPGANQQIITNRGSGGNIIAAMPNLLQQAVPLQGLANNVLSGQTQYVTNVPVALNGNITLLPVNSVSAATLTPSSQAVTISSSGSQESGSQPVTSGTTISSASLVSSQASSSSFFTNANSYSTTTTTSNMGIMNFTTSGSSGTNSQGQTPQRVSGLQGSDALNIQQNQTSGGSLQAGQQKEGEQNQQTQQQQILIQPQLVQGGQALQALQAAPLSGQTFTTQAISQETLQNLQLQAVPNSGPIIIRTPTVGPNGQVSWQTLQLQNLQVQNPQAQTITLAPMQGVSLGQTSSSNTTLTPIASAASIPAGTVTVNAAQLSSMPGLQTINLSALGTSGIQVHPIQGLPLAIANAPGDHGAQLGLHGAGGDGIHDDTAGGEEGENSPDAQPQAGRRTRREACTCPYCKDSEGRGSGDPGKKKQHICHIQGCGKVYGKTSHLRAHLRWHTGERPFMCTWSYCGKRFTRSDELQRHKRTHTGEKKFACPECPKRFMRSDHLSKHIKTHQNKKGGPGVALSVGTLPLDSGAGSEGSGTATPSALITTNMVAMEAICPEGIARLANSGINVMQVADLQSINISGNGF
Nuclear receptor subfamily 1 group I member 3 (Homo sapiens), sequence (Q14994 whole entry, looked up, the tested form may be a part): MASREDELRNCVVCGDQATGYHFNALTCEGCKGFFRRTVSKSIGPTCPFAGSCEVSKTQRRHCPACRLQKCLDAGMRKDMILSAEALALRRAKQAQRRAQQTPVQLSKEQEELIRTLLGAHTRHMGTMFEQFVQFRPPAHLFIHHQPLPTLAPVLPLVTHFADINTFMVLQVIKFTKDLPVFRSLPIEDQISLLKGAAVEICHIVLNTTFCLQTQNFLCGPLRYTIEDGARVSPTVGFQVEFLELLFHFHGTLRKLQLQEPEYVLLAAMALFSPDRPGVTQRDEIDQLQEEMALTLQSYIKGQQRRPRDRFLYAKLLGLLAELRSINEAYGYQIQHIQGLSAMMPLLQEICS
Glucocorticoid receptor (Homo sapiens), sequence (P04150 whole entry, looked up, the tested form may be a part): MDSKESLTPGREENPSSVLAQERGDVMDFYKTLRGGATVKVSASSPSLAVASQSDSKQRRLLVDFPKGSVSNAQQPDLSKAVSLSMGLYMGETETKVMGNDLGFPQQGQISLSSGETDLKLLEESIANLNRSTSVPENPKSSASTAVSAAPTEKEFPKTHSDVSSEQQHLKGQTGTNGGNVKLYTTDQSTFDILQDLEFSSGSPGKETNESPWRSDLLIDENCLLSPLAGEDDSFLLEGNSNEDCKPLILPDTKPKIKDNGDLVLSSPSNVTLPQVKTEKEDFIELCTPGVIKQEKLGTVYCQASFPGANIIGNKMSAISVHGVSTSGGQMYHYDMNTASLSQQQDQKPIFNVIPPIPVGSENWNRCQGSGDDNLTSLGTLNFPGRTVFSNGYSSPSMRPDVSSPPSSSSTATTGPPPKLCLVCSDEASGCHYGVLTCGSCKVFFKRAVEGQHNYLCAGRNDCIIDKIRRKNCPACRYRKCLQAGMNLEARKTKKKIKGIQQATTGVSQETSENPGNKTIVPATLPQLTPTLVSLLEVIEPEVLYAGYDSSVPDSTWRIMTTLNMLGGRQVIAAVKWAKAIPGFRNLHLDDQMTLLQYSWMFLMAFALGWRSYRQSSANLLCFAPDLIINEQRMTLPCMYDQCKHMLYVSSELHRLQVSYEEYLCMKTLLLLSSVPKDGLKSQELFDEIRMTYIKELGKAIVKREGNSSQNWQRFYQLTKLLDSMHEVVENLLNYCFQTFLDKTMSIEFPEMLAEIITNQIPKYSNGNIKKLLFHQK
Oxysterols receptor LXR-alpha (Homo sapiens), sequence (Q13133 whole entry, looked up, the tested form may be a part): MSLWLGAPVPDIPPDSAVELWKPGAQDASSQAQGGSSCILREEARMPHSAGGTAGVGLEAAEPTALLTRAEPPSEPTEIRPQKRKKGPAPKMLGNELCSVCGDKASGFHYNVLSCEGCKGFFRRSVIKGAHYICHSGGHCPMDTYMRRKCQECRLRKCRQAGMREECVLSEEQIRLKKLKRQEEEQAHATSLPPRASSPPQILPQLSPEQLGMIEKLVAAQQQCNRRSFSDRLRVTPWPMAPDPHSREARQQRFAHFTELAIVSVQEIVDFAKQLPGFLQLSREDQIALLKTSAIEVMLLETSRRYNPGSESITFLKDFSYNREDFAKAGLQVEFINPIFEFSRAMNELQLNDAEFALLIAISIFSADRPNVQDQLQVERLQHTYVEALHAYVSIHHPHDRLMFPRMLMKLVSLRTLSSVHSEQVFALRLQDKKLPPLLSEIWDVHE
Oxysterols receptor LXR-beta (Homo sapiens), sequence (P55055 whole entry, looked up, the tested form may be a part): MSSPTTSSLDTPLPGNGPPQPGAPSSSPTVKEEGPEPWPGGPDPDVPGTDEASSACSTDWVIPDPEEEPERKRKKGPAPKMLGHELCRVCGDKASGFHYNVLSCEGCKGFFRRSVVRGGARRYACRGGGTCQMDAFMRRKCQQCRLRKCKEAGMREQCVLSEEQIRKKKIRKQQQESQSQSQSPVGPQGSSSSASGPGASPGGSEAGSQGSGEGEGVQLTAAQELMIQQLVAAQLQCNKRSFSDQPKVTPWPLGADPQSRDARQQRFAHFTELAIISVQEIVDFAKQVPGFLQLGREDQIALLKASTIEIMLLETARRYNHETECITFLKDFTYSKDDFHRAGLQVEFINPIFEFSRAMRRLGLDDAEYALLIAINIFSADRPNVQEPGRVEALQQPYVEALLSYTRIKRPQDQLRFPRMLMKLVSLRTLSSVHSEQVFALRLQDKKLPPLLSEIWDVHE
X-box-binding protein 1 (Homo sapiens), sequence (P17861 whole entry, looked up): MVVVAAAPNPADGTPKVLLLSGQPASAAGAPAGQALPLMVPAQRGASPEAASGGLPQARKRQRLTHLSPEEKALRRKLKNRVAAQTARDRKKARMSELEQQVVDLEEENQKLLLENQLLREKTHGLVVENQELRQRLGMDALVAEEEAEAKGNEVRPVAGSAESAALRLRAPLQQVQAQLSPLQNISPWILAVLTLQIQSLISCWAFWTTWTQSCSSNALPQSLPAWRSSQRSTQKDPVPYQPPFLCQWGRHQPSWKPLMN
Estrogen receptor (Homo sapiens), sequence (P03372 whole entry, looked up, the tested form may be a part): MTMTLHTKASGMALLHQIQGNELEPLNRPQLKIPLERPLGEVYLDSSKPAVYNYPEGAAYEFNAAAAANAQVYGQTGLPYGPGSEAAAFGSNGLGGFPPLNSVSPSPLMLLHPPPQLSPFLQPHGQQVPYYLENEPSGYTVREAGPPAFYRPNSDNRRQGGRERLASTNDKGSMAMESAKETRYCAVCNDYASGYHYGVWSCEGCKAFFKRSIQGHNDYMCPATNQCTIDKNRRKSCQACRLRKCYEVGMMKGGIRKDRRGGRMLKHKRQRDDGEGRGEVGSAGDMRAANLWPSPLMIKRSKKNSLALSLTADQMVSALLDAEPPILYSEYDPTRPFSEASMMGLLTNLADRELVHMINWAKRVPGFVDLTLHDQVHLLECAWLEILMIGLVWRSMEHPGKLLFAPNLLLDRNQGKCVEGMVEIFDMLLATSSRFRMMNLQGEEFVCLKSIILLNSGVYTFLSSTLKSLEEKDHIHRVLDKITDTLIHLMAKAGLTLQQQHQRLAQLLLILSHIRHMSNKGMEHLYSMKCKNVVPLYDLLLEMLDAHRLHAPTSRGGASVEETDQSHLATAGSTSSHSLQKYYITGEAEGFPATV
Steroid hormone receptor ERR1 (Homo sapiens), sequence (P11474 whole entry, looked up, the tested form may be a part): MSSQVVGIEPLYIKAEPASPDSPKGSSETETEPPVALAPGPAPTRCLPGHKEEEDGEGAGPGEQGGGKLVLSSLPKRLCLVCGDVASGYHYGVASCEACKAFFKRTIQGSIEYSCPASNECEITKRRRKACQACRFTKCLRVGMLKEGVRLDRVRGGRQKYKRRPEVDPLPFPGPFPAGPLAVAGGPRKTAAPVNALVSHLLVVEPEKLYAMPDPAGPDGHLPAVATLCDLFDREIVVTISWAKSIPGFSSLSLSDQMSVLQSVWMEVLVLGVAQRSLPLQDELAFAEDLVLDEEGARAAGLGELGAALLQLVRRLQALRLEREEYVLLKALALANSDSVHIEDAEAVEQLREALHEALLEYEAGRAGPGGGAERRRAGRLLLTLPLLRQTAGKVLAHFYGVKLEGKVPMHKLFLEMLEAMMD

Consider `CC(=O)C=C(C)C`, for which the result in assay [1], in assay [2], in [3], in assay [4], in assay [5] and in assay [6] was inactive. Also, the outcome in assay [7], in [8], in [9], in [10], in assay [11] and in [12] was inactive. For the same compound, the compound was called inactive in assay [13] and in assay [14].
For orientation: AC50 means the concentration at which the activity in the assay is half-maximal. As for `CC(C)(C)c1cc(O)ccc1O`, the AC50 in [1] was 179 µM (active); in [4] it was 138 µM (active); in assay [5] it was 119 µM (active); in assay [11], 109 µM (active). Moreover, the compound was classed as inactive in [2], in assay [3], in assay [6], in [7] and in assay [13].
With `CNC`, the outcome in [1], in [2], in assay [3], in assay [5], in [6] and in assay [7] was inactive. The result in assay [8], in [9], in assay [11], in [15], in [12] and in [13] was inactive. In addition, in assay [14], the call was inactive.
Regarding `Nc1ccc(N=Nc2ccc(-c3ccc(N=Nc4c(S(=O)(=O)O)cc5cc(S(=O)(=O)O)c(N=Nc6ccccc6)c(O)c5c4N)cc3)cc2)c(N)c1`, the outcome in assay [1], in assay [2], in assay [3], in assay [5], in assay [6] and in [7] was inactive. The compound was classed as inactive in assay [8], in assay [16], in assay [11], in assay [17] and in assay [14]. Further, the half-maximal activity concentration (AC50) in assay [9] is 19.9 µM (active).
Regarding `N#CCCO`, the compound was classed as inactive in assay [1], in assay [2], in [3], in assay [5], in assay [6] and in [7]. The call in assay [8], in assay [11], in [12], in [17] and in assay [14] was inactive.
Take `ClC1=C(Cl)[C@]2(Cl)[C@H]3[C@H]([C@H]4C=C[C@H]3C4)[C@@]1(Cl)C2(Cl)Cl`: the call in assay [1], in assay [2], in assay [3], in assay [4], in [5] and in assay [6] was inactive. For the same compound, the outcome in assay [7], in assay [8], in assay [16], in assay [11], in assay [15] and in assay [13] was inactive.
Turning to `CCc1ccccc1N`, the call in assay [1], in [2], in [3], in assay [4], in [5] and in assay [6] was inactive. Also, the compound was called inactive in [7], in assay [8], in [16], in assay [9], in assay [11] and in assay [15]. Moreover, the compound was called inactive in assay [12], in assay [17] and in assay [14].
With `O=C(Cl)c1ccc(Cl)cc1`, the compound was classed as inactive in assay [1], in [2], in [3], in assay [4], in [5] and in [6]. Further, the compound was classed as inactive in assay [7], in assay [8], in assay [9], in assay [11], in [15] and in [12]. For the same compound, the compound was called inactive in assay [13], in assay [17] and in assay [14].
Take `CC(C)OC(=O)Nc1ccccc1`: the outcome in assay [1], in assay [2], in assay [3], in assay [4], in assay [5] and in assay [6] was inactive. Further, the compound was classed as inactive in [7], in [8], in assay [11] and in assay [14].
